{"source": "PubChem BioAssay (Tox21)", "key": {"[1]": {"target": "Estrogen receptor beta (Homo sapiens) (UniProt Q92731)", "sequence (Q92731 whole entry, looked up)": "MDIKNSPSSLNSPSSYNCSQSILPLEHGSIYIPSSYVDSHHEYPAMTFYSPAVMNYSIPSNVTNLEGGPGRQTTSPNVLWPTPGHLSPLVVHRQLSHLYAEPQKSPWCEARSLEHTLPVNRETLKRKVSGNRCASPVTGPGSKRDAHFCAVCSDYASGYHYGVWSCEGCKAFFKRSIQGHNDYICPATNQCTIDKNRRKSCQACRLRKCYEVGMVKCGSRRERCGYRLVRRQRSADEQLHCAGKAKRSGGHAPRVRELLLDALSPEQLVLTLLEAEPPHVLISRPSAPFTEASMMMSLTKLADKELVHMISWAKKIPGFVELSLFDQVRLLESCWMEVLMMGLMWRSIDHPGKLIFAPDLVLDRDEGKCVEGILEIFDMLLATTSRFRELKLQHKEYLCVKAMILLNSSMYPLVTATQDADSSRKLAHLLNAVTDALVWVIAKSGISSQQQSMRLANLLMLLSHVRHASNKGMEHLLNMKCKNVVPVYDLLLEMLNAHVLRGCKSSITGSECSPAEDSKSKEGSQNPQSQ", "assay": "qHTS assay to identify small molecule agonists of the estrogen receptor beta (ER-beta) signaling pathway (AID 1259377; active means well fitted activation curve with a large enough effect in the signal ratio in the repeat runs, not every such curve was filed as active; the % refers to the signal ratio)", "outline": "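qHTS in ER-beta-UAS-bla HEK293T cells: 6 hr settling, then 16 hr compound at 37C, then LiveBLAzer substrate 2 h at RT before fluorescence reading.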"}, "[2]": {"assay": "qHTS assay to identify small molecule agonists of the androgen receptor (AR) signaling pathway in the presence of an antagonist - cell viability counter screen (AID 1259379);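 further: MDA-kb2 human breast cancer cells carrying an MMTV luciferase reporter; series mostly up to about 92 µM; nearly all actives have a fitted effect of over 25% in size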", "outline": "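Counter screen for cell viability run in parallel with the AR agonist-mode luciferase assay. MDA-kb2 cells were co-treated with nilutamide (3.0uM final) and compounds, then incubated 16 hr at 37C, and CellTiter-Fluor fluorescence was measured.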"}, "[3]": {"assay": "qHTS assay to identify small molecule agonists of the estrogen receptor beta (ER-beta) signaling pathway - cell viability counter screen (AID 1259380); further: nearly all actives have a fitted effect of over 30% in size; further: potency means the concentration at half of the fitted maximal effect", "outline": "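In this qHTS counter screen, HEK293T cells carrying an ER-beta/UAS beta-lactamase reporter, grown in 2% charcoal-stripped FBS, received compound for 16 hr; ATP-based CellTiter-Glo luminescence was then read after 30 min at room temperature.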"}, "[4]": {"target": "Androgen receptor (Homo sapiens) (UniProt P10275)", "sequence (P10275 whole entry, looked up)": "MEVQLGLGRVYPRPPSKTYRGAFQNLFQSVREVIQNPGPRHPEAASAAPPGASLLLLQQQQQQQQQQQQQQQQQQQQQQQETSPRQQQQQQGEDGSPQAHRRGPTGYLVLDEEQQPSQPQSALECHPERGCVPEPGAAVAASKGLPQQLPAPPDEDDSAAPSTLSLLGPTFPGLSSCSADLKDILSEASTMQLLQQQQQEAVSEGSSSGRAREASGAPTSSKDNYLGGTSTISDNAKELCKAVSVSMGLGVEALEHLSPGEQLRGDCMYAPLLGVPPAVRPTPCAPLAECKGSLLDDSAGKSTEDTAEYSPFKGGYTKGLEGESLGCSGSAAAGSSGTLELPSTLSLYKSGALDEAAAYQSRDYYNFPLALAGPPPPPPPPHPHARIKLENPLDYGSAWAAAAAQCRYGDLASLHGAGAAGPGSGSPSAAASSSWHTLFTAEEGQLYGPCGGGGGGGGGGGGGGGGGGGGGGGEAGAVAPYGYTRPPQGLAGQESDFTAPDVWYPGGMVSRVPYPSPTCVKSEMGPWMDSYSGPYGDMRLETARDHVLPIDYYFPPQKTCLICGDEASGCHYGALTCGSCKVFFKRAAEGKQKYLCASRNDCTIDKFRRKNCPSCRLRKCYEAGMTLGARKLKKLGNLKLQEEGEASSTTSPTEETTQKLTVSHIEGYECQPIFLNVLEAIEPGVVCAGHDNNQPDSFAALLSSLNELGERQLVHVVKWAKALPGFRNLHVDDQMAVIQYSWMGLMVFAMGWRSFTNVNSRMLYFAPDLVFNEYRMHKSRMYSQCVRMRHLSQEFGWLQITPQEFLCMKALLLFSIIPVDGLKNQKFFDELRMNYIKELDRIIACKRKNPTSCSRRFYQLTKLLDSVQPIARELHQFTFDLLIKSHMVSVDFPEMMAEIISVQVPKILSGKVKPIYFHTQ", "assay": "qHTS assay to identify small molecule agonists of the androgen receptor (AR) signaling pathway in the presence of an antagonist (AID 1259381; calls by dose curve; further: nearly all actives have a fitted effect of over 15% in size)", "outline": "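AR antagonist background: nilutamide 3.0uM final. Cell line: MDA-kb2, MMTV-driven luciferase, responsive to both AR and GR. Exposure 16hr, 37C, no CO2; ONE-Glo luminescence.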"}, "[5]": {"assay": "qHTS assay to identify small molecule antagonists of the estrogen receptor beta (ER-beta) signaling pathway - cell viability counter screen (AID 1259382); further: nearly all actives have a fitted effect of over 55% in size; further: potency means the concentration at half of the fitted maximal effect; on activity change, negative = cytotoxicity: series mostly up to about 92 µM", "outline": "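HEK293T ER-beta-UAS-bla, 2% charcoal-stripped FBS; compounds + 1nM E2 16 hr 37C; CellTiter-Glo luminescence, 30 min RT.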"}, "[6]": {"target": "Estrogen receptor (Homo sapiens) (UniProt P03372)", "sequence (P03372 whole entry, looked up)": "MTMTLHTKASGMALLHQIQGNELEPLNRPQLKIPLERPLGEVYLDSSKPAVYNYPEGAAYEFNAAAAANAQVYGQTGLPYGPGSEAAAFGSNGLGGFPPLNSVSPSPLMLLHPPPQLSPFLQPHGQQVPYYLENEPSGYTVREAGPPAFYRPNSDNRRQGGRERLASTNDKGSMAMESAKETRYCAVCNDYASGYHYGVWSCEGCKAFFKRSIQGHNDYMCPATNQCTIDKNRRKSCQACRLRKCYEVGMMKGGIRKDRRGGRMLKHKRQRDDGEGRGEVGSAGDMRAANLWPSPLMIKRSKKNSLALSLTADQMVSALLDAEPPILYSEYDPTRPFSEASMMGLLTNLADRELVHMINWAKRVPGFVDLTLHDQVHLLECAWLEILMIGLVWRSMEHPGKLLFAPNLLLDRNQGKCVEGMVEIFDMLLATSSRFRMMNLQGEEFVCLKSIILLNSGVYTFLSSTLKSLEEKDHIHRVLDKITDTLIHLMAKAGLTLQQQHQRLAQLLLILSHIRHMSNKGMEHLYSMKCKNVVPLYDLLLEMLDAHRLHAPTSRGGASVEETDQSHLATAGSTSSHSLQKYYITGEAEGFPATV", "assay": "qHTS assay to identify small molecule agonists of the estrogen receptor alpha (ER-alpha) signaling pathway in the presence of an antagonist (AID 1259383; calls by dose curve; further: top concentration of the series differs between compounds; nearly all actives have a fitted effect of over 15% in size)", "outline": "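ER-alpha agonism measured under antagonist challenge: 10.0nM ICI-182,780 (final) plus compound, 15 concentrations, 22hr, VM7Luc4E2 ERE-luciferase cells. Read by luminescence.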"}, "[7]": {"assay": "qHTS assay to identify small molecule agonists or antagonists of the thyroid stimulating hormone receptor (TSHR) signaling pathway - wild type cell line counter screen (AID 1259384; calls by dose curve)", "outline": "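Wild-type Hek293 cells, 800/well, 18 h at 37C, then compound with Ro20-1724 for 30 min RT. cAMP by HTRF (cAMP-d2/anti-cAMP cryptate), 1 h RT, fluorescence read. 15 concentrations, triplicates.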"}, "[8]": {"assay": "qHTS assay to identify small molecule agonists of the estrogen receptor alpha (ER-alpha) signaling pathway in the presence of an antagonist - cell viability counter screen (AID 1259386); further: nearly all actives have a fitted effect of over 30% in size; further: potency means the concentration at half of the fitted maximal effect; on activity change, negative = cytotoxicity: series mostly up to about 92 µM", "outline": "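Steps: 5-day stripped-FBS culture; seed and incubate 24hr; add ICI-182,780 (10.0nM final); pin 15-point compound titration; incubate 22hr at 37C; add CellTiter-Fluor at 21hr; read fluorescence.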"}, "[9]": {"target": "Estrogen receptor beta (Homo sapiens) (UniProt Q92731)", "assay": "qHTS assay to identify small molecule antagonists of the estrogen receptor beta (ER-beta) signaling pathway (AID 1259378; active means well fitted inhibition curve with a large enough effect in the signal ratio in the repeat runs, not every such curve was filed as active; the % refers to the signal ratio; further: potency means the concentration at half of the fitted maximal effect)", "outline": "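ER-beta-UAS-bla HEK293T cells in 2% charcoal-stripped FBS medium treated with compound plus 1nM final 17-beta-estradiol for 16 hr at 37C. Beta-lactamase reporter read by FRET substrate fluorescence after 2 hours at room temperature.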"}, "[10]": {"target": "Thyrotropin receptor (Homo sapiens) (UniProt P16473)", "sequence (P16473 whole entry, looked up)": "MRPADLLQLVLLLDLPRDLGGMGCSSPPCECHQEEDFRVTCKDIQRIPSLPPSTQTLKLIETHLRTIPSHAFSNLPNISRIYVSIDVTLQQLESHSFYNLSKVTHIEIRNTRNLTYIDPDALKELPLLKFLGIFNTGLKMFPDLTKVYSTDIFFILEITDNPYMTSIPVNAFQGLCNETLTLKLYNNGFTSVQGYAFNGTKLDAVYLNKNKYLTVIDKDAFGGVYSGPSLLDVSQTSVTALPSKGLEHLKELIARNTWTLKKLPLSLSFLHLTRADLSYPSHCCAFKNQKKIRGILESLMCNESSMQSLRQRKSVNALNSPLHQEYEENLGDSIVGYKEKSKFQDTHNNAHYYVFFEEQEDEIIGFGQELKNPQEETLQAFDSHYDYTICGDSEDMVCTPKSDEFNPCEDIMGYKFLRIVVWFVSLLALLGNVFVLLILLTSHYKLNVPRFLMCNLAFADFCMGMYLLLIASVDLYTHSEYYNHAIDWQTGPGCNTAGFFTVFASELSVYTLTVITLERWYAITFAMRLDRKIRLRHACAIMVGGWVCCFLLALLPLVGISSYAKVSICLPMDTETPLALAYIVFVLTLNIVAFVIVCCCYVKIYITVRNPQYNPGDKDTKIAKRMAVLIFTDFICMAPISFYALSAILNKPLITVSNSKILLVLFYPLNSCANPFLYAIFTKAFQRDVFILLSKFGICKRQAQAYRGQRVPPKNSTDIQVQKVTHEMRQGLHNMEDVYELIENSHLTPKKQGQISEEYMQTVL", "assay": "qHTS assay to identify small molecule antagonists of the thyroid stimulating hormone receptor (TSHR) signaling pathway (AID 1259385; calls by dose curve; further: nearly all actives have a fitted effect of over 20% in size)", "outline": "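TSHR-HEK293 cells (800/well) plated 18 h, then compounds with Ro20-1724 and TSH at 1.5 ng/mL final, 30 min at room temperature. cAMP quantified by HTRF (cAMP-d2/anti-cAMP-cryptate, 1 h); 15 concentrations in triplicate.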"}}, "note": "Unmarked numbers belong to inactive results. Results filed as inconclusive are left out. A call without a number means that no potency is given here. The source made the active and inactive calls. Unless noted, the call rests on the fitted dose curve; in most records, active means well fitted curve in the direction sought with a large enough effect in the repeat runs; inconclusive means weak or mixed curves; inactive means no such curve, though single readings can be large; an effect the other way counts as inactive or inconclusive."}
{"compound": "c1ccc(-c2ccccn2)nc1", "values": [{"measurement": "Potency", "setting": "[1]", "value": "inactive"}, {"measurement": "Potency", "setting": "[2]", "value": "inactive"}, {"measurement": "Potency", "setting": "[3]", "value": "inactive"}, {"measurement": "Potency", "setting": "[4]", "value": "inactive"}, {"measurement": "Potency", "setting": "[5]", "value": "inactive"}, {"measurement": "Potency", "setting": "[6]", "value": "inactive"}, {"measurement": "Potency", "setting": "[7]", "value": "inactive"}, {"measurement": "Potency", "setting": "[8]", "value": "inactive"}]}
{"compound": "COc1cc2nc(N(C)CCCNC(=O)C3CCCO3)nc(N)c2cc1OC", "note": "(centres undefined)", "values": [{"measurement": "Potency", "setting": "[1]", "value": "inactive"}, {"measurement": "Potency", "setting": "[9]", "value": "inactive"}, {"measurement": "Potency", "setting": "[3]", "value": "inactive"}, {"measurement": "Potency", "setting": "[5]", "value": "inactive"}, {"measurement": "Potency", "setting": "[6]", "value": "inactive"}, {"measurement": "Potency", "setting": "[7]", "value": "inactive"}, {"measurement": "Potency", "setting": "[10]", "value": "inactive"}, {"measurement": "Potency", "setting": "[8]", "value": "23.7 µM (active)"}]}
{"compound": "CCCCCCCCCCCC(=O)OC[C@@H](O)[C@H]1OC[C@H](OCCO)[C@H]1OCCO", "values": [{"measurement": "Potency", "setting": "[1]", "value": "inactive"}, {"measurement": "Potency", "setting": "[2]", "value": "inactive"}, {"measurement": "Potency", "setting": "[3]", "value": "inactive"}, {"measurement": "Potency", "setting": "[5]", "value": "inactive"}, {"measurement": "Potency", "setting": "[6]", "value": "inactive"}, {"measurement": "Potency", "setting": "[7]", "value": "inactive"}, {"measurement": "Potency", "setting": "[10]", "value": "inactive"}]}
{"compound": "c1ccc(C(O[C@H]2CCCN(CCc3ccc4c(c3)OCO4)C2)c2ccccc2)cc1", "values": [{"measurement": "Potency", "setting": "[1]", "value": "inactive"}, {"measurement": "Potency", "setting": "[2]", "value": "inactive"}, {"measurement": "Potency", "setting": "[5]", "value": "inactive"}, {"measurement": "Potency", "setting": "[6]", "value": "inactive"}, {"measurement": "Potency", "setting": "[7]", "value": "inactive"}, {"measurement": "Potency", "setting": "[8]", "value": "inactive"}]}
{"compound": "Cn1c(=O)cc(Oc2ccc(F)cc2F)c2cnc(NCC(C)(C)O)nc21", "values": [{"measurement": "Potency", "setting": "[1]", "value": "inactive"}, {"measurement": "Potency", "setting": "[2]", "value": "inactive"}, {"measurement": "Potency", "setting": "[3]", "value": "inactive"}, {"measurement": "Potency", "setting": "[5]", "value": "inactive"}, {"measurement": "Potency", "setting": "[6]", "value": "inactive"}]}
{"compound": "COc1ccc(-c2nc3ccc(C4=NNC(=O)CC4C)cc3[nH]2)cc1", "note": "(centres undefined)", "values": [{"measurement": "Potency", "setting": "[1]", "value": "inactive"}, {"measurement": "Potency", "setting": "[2]", "value": "inactive"}, {"measurement": "Potency", "setting": "[3]", "value": "inactive"}, {"measurement": "Potency", "setting": "[4]", "value": "inactive"}, {"measurement": "Potency", "setting": "[5]", "value": "inactive"}, {"measurement": "Potency", "setting": "[6]", "value": "inactive"}, {"measurement": "Potency", "setting": "[7]", "value": "inactive"}]}
{"compound": "CCCNCC(O)COc1ccccc1C(=O)CCc1ccccc1", "note": "(centres undefined)", "values": [{"measurement": "Potency", "setting": "[1]", "value": "inactive"}, {"measurement": "Potency", "setting": "[2]", "value": "inactive"}, {"measurement": "Potency", "setting": "[3]", "value": "26.6 µM (active)"}, {"measurement": "Potency", "setting": "[7]", "value": "inactive"}, {"measurement": "Potency", "setting": "[8]", "value": "inactive"}]}
{"compound": "CN(Cc1ccc(C(C)(C)C)cc1)Cc1cccc2ccccc12", "values": [{"measurement": "Potency", "setting": "[1]", "value": "inactive"}, {"measurement": "Potency", "setting": "[2]", "value": "inactive"}, {"measurement": "Potency", "setting": "[3]", "value": "26.6 µM (active)"}, {"measurement": "Potency", "setting": "[5]", "value": "23.7 µM (active)"}, {"measurement": "Potency", "setting": "[6]", "value": "inactive"}, {"measurement": "Potency", "setting": "[8]", "value": "inactive"}]}
{"compound": "O=C1OC(CN2CCOCC2)CN1/N=C/c1ccc([N+](=O)[O-])o1", "note": "(centres undefined)", "values": [{"measurement": "Potency", "setting": "[1]", "value": "inactive"}, {"measurement": "Potency", "setting": "[9]", "value": "inactive"}, {"measurement": "Potency", "setting": "[3]", "value": "inactive"}, {"measurement": "Potency", "setting": "[4]", "value": "inactive"}, {"measurement": "Potency", "setting": "[5]", "value": "inactive"}, {"measurement": "Potency", "setting": "[6]", "value": "inactive"}, {"measurement": "Potency", "setting": "[10]", "value": "inactive"}]}
{"compound": "CO[C@@H]1[C@H](OC(=O)/C=C/C=C/C=C/C=C/C(=O)O)CC[C@]2(CO2)[C@H]1[C@@]1(C)O[C@@H]1CC=C(C)C", "values": [{"measurement": "Potency", "setting": "[1]", "value": "inactive"}, {"measurement": "Potency", "setting": "[9]", "value": "inactive"}, {"measurement": "Potency", "setting": "[3]", "value": "inactive"}, {"measurement": "Potency", "setting": "[5]", "value": "inactive"}, {"measurement": "Potency", "setting": "[6]", "value": "inactive"}, {"measurement": "Potency", "setting": "[7]", "value": "inactive"}, {"measurement": "Potency", "setting": "[10]", "value": "inactive"}, {"measurement": "Potency", "setting": "[8]", "value": "inactive"}]}
{"compound": "CNCCCCOc1ccccc1Cc1ccccc1", "values": [{"measurement": "Potency", "setting": "[1]", "value": "inactive"}, {"measurement": "Potency", "setting": "[9]", "value": "11.9 µM (active)"}, {"measurement": "Potency", "setting": "[3]", "value": "11.9 µM (active)"}, {"measurement": "Potency", "setting": "[6]", "value": "inactive"}, {"measurement": "Potency", "setting": "[7]", "value": "inactive"}, {"measurement": "Potency", "setting": "[8]", "value": "inactive"}]}
{"compound": "C/C=C/C(=O)CC", "values": [{"measurement": "activation", "setting": "[1]", "value": "-1.08% [at 19 µM]"}, {"measurement": "activity change, negative = cytotoxicity", "setting": "[2]", "value": "0.797% [at 19 µM]"}, {"measurement": "activity change, negative = cytotoxicity", "setting": "[3]", "value": "5.9% [at 19 µM]"}, {"measurement": "Potency", "setting": "[6]", "value": "inactive"}, {"measurement": "activity change, negative = inhibition", "setting": "[10]", "value": "0.568% [at 19 µM]"}, {"measurement": "activity change, negative = cytotoxicity", "setting": "[8]", "value": "2.64% [at 19 µM]"}]}
